# Bioassay records deposited in PubChem BioAssay by National Center for Advancing Translational Sciences (NCATS).
# A selection: hits, their analogues and other compounds. The true share with any hit is near 8%.
# SW480 rerep: DNA re-replication induction in SW480 cells. AID 624297. SW480 DNA re-replication, Hoechst DNA content imaging, 48 h. Potency, µM (series often up to 46.1 µM), without a hit: at the highest dose re-replication activation, actives largely listed as activators. hit rate 1.8% among 340,000; further: % of control where 0% means no effect; nearly all actives have a fitted effect of over 55% in size
#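 Cells (250 per well) received 23 nL compound or DMSO by pin tool and were kept 48 hr at 37 C, 5% CO2. Nuclei were then stained with Hoechst for 40 min and scanned for DNA content.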
# MCF10A rereplic: inducers of DNA re-replication in MCF 10A breast cells. MCF 10A DNA re-replication, Hoechst nuclear intensity, 48 h. Potency, µM (highest dose often 46.1 µM), inactives show at the top dose activity, positive = re-replication, most hits filed as activators. hit rate 2.9% among 350,000; further: % of control where 0% means no effect; nearly all actives have a fitted effect of over 50% in size
# HT1080 IDH1KD tx: toxicity to HT-1080 IDH1 knockdown cells (counter line); HT-1080 IDH1 knockdown viability, ATP luminescence, 48 h; Potency, µM (doses to about 46.1 µM), for the others: at the top dose activity, negative = toxicity, actives largely listed as cytotoxic; hit rate 2% among 360,000; AID 686971;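 further: 0% = DMSO wells and -100% = cell-free medium wells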
#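 After a 2 h attachment period, IDH1KD HT-1080 cells took pin-transferred compound for 48 h at 37 °C; ATP-based luminescence after 10 min room-temperature reagent incubation reported viability.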
# HT1080-NT tox: kills 2HG-producing HT-1080-NT fibrosarcoma cells; Potency, µM (highest dose often 46.1 µM), inactives show at the top dose activity, negative = less viability, most hits filed as cytotoxic; AID 686970; hit rate 1.6% among 360,000; HT-1080-NT fibrosarcoma viability, CellTiter-Glo ATP luminescence, 48 h;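 further: NT is the 2HG producing partner of a matched IDH1 knockdown line; 0% = DMSO-treated cells and -100% = media-only wells without cells; nearly all actives have a fitted effect of over 55% in size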
#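 Viability of the 2HG-overproducing fibrosarcoma line after 48 hours of compound exposure at 37 degrees C was determined by luminescence with CellTiter-Glo, and concentration-effect curves were then fitted and categorized.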
# KB-3-1 tox: KB-3-1 parental cell cytotoxicity. KB-3-1 viability, CellTiter-Glo ATP luminescence, 72 h. Potency, µM (doses to about 46.1 µM), most hits filed as cytotoxic. hit rate 1.4% among 400,000. AID 1347075; further: on the % scale 0 is the no-effect control and ±100 the full control effect; nearly all actives have a fitted effect of over 60% in size
#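 Cytotoxicity measured as CellTiter-Glo luminescence after 72 h at 37 C. Compound titrations were pinned onto drug-naive KB-3-1 parental adenocarcinoma cells grown in DMEM with 10% FBS, and normalized data fitted to concentration-response curves.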
# KB-V1 cytotox: KB-V1 MDR subline cytotoxicity | Potency, µM (top dose mostly 46.1 µM), most hits filed as cytotoxic | hit rate 3.4% among 400,000 | KB-V1 MDR cells viability, CellTiter-Glo, 72 h; further: on the % scale 0 is the no-effect control and ±100 the full control effect; nearly all actives have a fitted effect of over 60% in size
#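 Following 72 h at 37 degrees C with compound, KB-V1 cell viability was read by CellTiter-Glo luminescence, medium being phenol-red-free DMEM plus 10% FBS; concentration-response parameters came from normalized, curve-fitted qHTS data.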
# Numbers without * were called inactive; i = inactive; ? = inconclusive; nt = not tested or not shown; [ ] = remark or other dose. The call rests on the fitted dose curve; in most records, active means well fitted curve in the direction sought with a large enough effect; inconclusive means small, poorly fitted or top-dose-only effect, or another doubt; inactive means no such curve, though single readings can be large; an effect the other way counts as inactive or inconclusive. Potency means the concentration at half of the fitted maximal effect.
SMILES,SW480 rerep,MCF10A rereplic,HT1080 IDH1KD tx,HT1080-NT tox,KB-3-1 tox,KB-V1 cytotox
COc1cc2c(cc1O)CCN[C@@]21CS[C@H]2c3c(OC(C)=O)c(C)c4c(c3C(COC1=O)N1C2C2c3c(cc(C)c(OC)c3O)CC([C@@H]1O)N2C)OCO4 (stereo partly drawn),-4.7%,-22.9%,nt,nt,nt,nt
COc1cc2nc(SCC(=O)Nc3cccc(C)c3)n3nc(-c4ccccc4)nc3c2cc1OC,nt,nt,nt,nt,i,?
Cc1cc(C)c2nc(NNC(=O)c3ccc(S(=O)(=O)N4CCCC(C)C4)cc3)sc2c1 (stereo not drawn),?,14.6µM*,?,?,4.11µM*,i
CC(C)C(=O)Nc1cccc(NC(=O)c2cccc([N+](=O)[O-])c2)c1,0.5%,-3.0%,4.2%,9.3%,i,i
O=S(=O)(NCc1ccc(F)cc1)c1ccc2[nH]c3c(c2c1)CCCCC3,nt,nt,nt,nt,i,i
O=C(Nc1ccc(OCc2cc(=O)n3c4c(sc3n2)CCCC4)cc1)c1ccccc1,nt,nt,nt,nt,i,i
CCOc1ccc2nc(Cl)c(C3CC(c4ccc(C)cc4)=NN3C(=O)CCCC(=O)O)cc2c1 (stereo not drawn),nt,nt,nt,nt,i,i
COc1ccccc1-c1ccc(Nc2cccc(C(C)=O)c2)nn1,7.8%,15.5%,-25.4%,-2.3%,i,13µM*
Cc1cc(C)c(C(=O)Cn2nc(C(=O)O)c3ccccc3c2=O)cc1C,1.4%,-2.0%,-12.4%,3.0%,i,i
O=C1CCCc2[nH]c(=O)c(C(=O)NCc3ccccc3)cc21,nt,nt,nt,nt,i,i
COc1ccc(Cl)cc1NC(=O)CN(C)CC(=O)Nc1ccccc1N1CCOCC1,5.17µM*,?,1.16µM*,1.46µM*,i,?
O=c1cc(/C=C/c2cccs2)[nH]c2ccccc12,?,?,7.08µM*,-23.5%[9.24 µM],?,?
COc1ccc(-n2ncc(C(=O)N3CCN(C(=O)c4ccco4)CC3)c2C2CCN(C(=O)OC(C)(C)C)CC2)cc1,nt,nt,nt,nt,i,?
CCN(Cc1ccccc1)S(=O)(=O)c1nc2nc(C)c(C)c(C)n2n1,-17.3%,0.0%,0.8%,0.5%,i,18.4µM*
CCOc1ccccc1C(=O)NC(C)c1ccc2c(c1)OCO2 (stereo not drawn),?,?,?,?,?,9.2µM*
Cc1ccc(C(=O)NC(=S)NCc2ccccc2)cc1Br,0.5%,2.0%,11.9%,10.6%,i,i
Cc1ccc(CNc2ncnc3[nH]ncc23)o1,nt,nt,nt,nt,?,i
CCC(C)NC(=O)C1c2ccccc2C(=O)N1Cc1cc(OC)ccc1OC (stereo not drawn),0.8%,19.1%,11.4%,9.2%,i,7.31µM*
COc1ccc(-c2cc(C(=O)OCC(=O)c3cccc([N+](=O)[O-])c3)c3cc(C)ccc3n2)cc1,0.0%,18.4µM*,14.2%,16.8%,i,i
Cc1cccc(C)c1OCc1cc(C(=O)N2CCCC2c2nonc2C)no1 (stereo not drawn),?,8.2µM*,3.5%,1.8%,i,i
COc1ccc2c(c1)CCc1c(C(=O)N3CCCCCC3)noc1-2,-2.8%,?,-0.9%,-1.6%,i,14.6µM*
Cc1cccc(NS(=O)(=O)c2cccc(C(=O)NCC(c3ccc(F)cc3)N3CCOCC3)c2)c1 (stereo not drawn),0.9%,10.6%,-7.2%,-0.2%,?,20.6µM*
O=C(c1ccccc1)N1N=C(c2ccccc2O)CC1c1ccccc1 (stereo not drawn),0.9%,-28.3%,-16.4%,-7.6%,i,i
Nc1ccc(C(=O)N/N=C/c2cn(Cc3ccccc3)c3ccccc23)cc1,-2.9%,-1.2%,?,-16.8%,?,29.1µM*
CCn1c(COc2ccccc2)nnc1SCC(=O)Nc1cc(OC)ccc1OC,4.5%,3.1%,-9.6%,-3.8%,i,13µM*
SMILES,SW480 rerep,MCF10A rereplic,HT1080 IDH1KD tx,HT1080-NT tox,KB-3-1 tox,KB-V1 cytotox
COCCN(CC(=O)Nc1cccc(C)c1C)C(=O)c1cc2c(s1)CCC2,-1.0%,2.1%,0.4%,0.1%,i,7.31µM*
CCCCCOC(=O)c1[nH]c2c(c1C)C(=O)C(C(=O)OC)C(C)C2 (stereo not drawn),?,20.6µM*,-14.9%,-18.8%,?,18.4µM*
CCOc1ccc(-n2nnnc2SCC(=O)c2ccccc2)cc1,?,4.11µM*,?,?,?,?
CCOc1ccc(C(=O)c2oc3ccccc3c2NC(=O)c2cc(-c3ccc(C)cc3)on2)cc1,nt,nt,nt,nt,i,i
c1ccc(-c2cc(-c3ccncc3)nc3ccc4ccccc4c23)cc1,?,14.6µM*,-29.9%,?,i,?
CCC(CC)C(=O)Nc1nnc2n1CCS2,nt,nt,nt,nt,i,i
CCOc1ccccc1CNCc1ccc(C(=O)O)cc1,-10.8%,-10.1%,5.7%,10.3%,i,i
CCOc1ccccc1-n1nnc(-c2nsc(NC(=O)c3ccc(C)cc3)n2)c1C,nt,nt,nt,nt,?,i
CCc1c(C)sc2c1CCN(Cc1cccc(F)c1)C2c1ccccc1 (stereo not drawn),nt,nt,nt,nt,i,i
CCOC(=O)c1c(C)c(-c2ccccc2)n(CC(=O)Nc2cccc(F)c2)c1C,nt,nt,nt,nt,i,i
C(=N\Nc1nc2ccccc2s1)/c1cccs1,11.9%,-3.2%,11.2µM*,10µM*,i,?
Cc1cc(C)c(NC(=O)Cn2c(=O)n(CCC(=O)NCc3ccccc3Cl)c(=O)c3sccc32)c(C)c1,nt,nt,nt,nt,i,i
